Screening results as filed in PubChem.
IL-1B inflam inh: blocks inflammasome-driven IL-1 beta release. activity change, % at 57.5 µM. 360,000 tested, 4.7% active. THP-1 LPS/ATP IL-1B secretion, AlphaLISA, 16 h; active compounds read low; in the data active = activity change below about -50%; inconclusive = mostly about -30% to -49%; also: % is scaled to controls: 0 for no effect and ±100 for the full control effect
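Secreted IL-1B measured by AlphaLISA bead assay after 16 h compound exposure of THP-1 cells; compounds (final up to 57.5 uM) added 1 h before LPS (250 ng/mL) and ATP (1.25 mM) stimulation; lower signal means less secretion.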
SW480 rerep: induces DNA re-replication in SW480 colon adenocarcinoma cells. SW480 DNA re-replication, Hoechst DNA content imaging, 48 h. Potency, µM (doses to about 46.1 µM), for inactives: at the top dose re-replication activation, hits mostly activators. 340,000 tested, 1.8% active; also: potency is read from the fitted curve at half-maximal effect; % of control where 0% means no effect; nearly all actives have a fitted effect of over 55% in size
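Image-based read-out: total Hoechst fluorescence of nuclei (405 nm excitation, 500-530 nm emission), with hits raising the fraction of high-intensity nuclei. SW480 colon cells incubated 48 hr with compounds at 37 C.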
KB-V1 cytotox: kills drug-selected multidrug resistant KB-V1 cells; 400,000 tested, 3.4% active; Potency, µM (doses to about 46.1 µM), hits mostly cytotoxic; KB-V1 MDR cells viability, CellTiter-Glo, 72 h; also: potency is read from the fitted curve at half-maximal effect; % is scaled to controls: 0 for no effect and ±100 for the full control effect; nearly all actives have a fitted effect of over 60% in size
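Cells of the MDR subline KB-V1 are plated, dosed with compound at multiple concentrations, and incubated 72 h at 37 degrees C; CellTiter-Glo is then added and luminescence read after 10 min.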
KB-3-1 tox: KB-3-1 parental cell cytotoxicity; KB-3-1 viability, CellTiter-Glo ATP luminescence, 72 h; Potency, µM (titrated, usually from 46.1 µM), most hits filed as cytotoxic; 400,000 tested, 1.4% active; also: potency is read from the fitted curve at half-maximal effect; % is scaled to controls: 0 for no effect and ±100 for the full control effect; nearly all actives have a fitted effect of over 60% in size
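Cells are dispensed, compounds pinned in, plates held at 37 °C for 72 h, then CellTiter-Glo is added and luminescence read after 10 minutes. Cell line: parental KB-3-1 in phenol-red-free DMEM, 10% FBS.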
MCF10A rereplic: DNA re-replication induction in MCF 10a cells | MCF 10A DNA re-replication, Hoechst nuclear intensity, 48 h | AID 624296 | 350,000 tested, 2.9% active | Potency, µM (series often up to 46.1 µM), for inactives: at the top dose activity, positive = re-replication, usual class: activators; also: potency is read from the fitted curve at half-maximal effect; % of control where 0% means no effect; nearly all actives have a fitted effect of over 50% in size
An asterisk follows results filed as active; i = inactive; ? = inconclusive; / = no result shown. The list is not random: actives were taken first. Their share in the collection is about 9.9%. Unless noted, calls follow the shape of the dose curve; as a rule, active = well fitted curve in the direction sought with a large enough effect; inconclusive = small, poorly fitted or top-dose-only effect, or another doubt; inactive = no such curve, though single readings can be large; an effect the other way counts as inactive or inconclusive.

SMILES	IL-1B inflam inh	SW480 rerep	KB-V1 cytotox	KB-3-1 tox	MCF10A rereplic
Cc1cccc2cc(/C=N/NC(=O)c3ccncc3)c(Cl)nc12	0	-32%	i	i	-1%
CC(C)(C)c1ccc(/C=C2\SC(=O)N(CCNC(=O)c3cccc(S(=O)(=O)N4CCOCC4)c3)C2=O)cc1	-15	7%	?	?	27%
Cc1ccc(-n2c(-c3ccccc3)nnc2-c2cccs2)cc1	0	3%	i	i	-9%
C=CCOc1cccc(/C=C2\C(=O)N(Cc3ccc(C)cc3)C(C)=C2C(=O)OC)c1	-91*	?	i	?	16µM*
COc1ccc(CN2CCN(C(=O)c3cccc4ccccc34)CC2)cc1OC	-15	6.5µM*	i	i	0.65µM*
COc1ccc(-c2noc(COC(=O)c3ccco3)n2)cc1OC	3	-4%	i	i	-9%
CCN1C(=O)[C@H]2[C@@H](c3ccc(-c4ccc(F)cc4)c(OC)c3)N[C@@](Cc3ccccc3)(C(=O)OC)[C@H]2C1=O	-62*	-30%	i	?	1%
O=S(=O)(c1ccccc1)N1CCN(Cc2ccccc2)CC1	-16	-5%	?	?	11%
O=C(Nc1cnn(Cc2ccc(Cl)cc2Cl)c1)c1cc(-c2cccs2)on1	0	-7%	?	i	-11%
Cc1ccc(C(c2nnnn2C2CCCCC2)N(C)C2CCCCC2)cc1 (stereo unspecified)	-14	11%	i	i	?
CCOC(=O)N1CCN(S(=O)(=O)N2CCCC(C(=O)NCc3ccc(C)cc3)C2)CC1 (stereo unspecified)	-15	/	?	i	/
Cc1nn(-c2ccccc2)c2sc(C(=O)N3CCc4ccccc4C3)cc12	?	0%	18µM*	i	-4%
Cc1ccc(N(Cc2ccc([N+](=O)[O-])cc2)C(=O)c2ccco2)cc1C	-16	0%	10µM*	i	-2%
COc1ccc2sc3cccc(NCCN(C)C)c3c(=O)c2c1	-7	/	?	?	/
CCOc1c(OC)cccc1C1CC(=O)Nc2cc3c(cc21)OCCO3 (stereo unspecified)	3	?	i	?	?
O=C(Nc1ccncc1)Nc1cccc(C(F)(F)F)c1	-2	24%	i	i	23%
